{"source": "PubChem BioAssay AID1376", "about": "(SRMLSC, 2008)", "note": "Out of some 220,000 compounds screened, about 530 (0.24%) were called active. Rule as the data show it: active = inhibition above about 13%; inconclusive = no clear call, values can overlap the other calls; inactive = below that. What follows is part of a selection rich in actives, with near analogues and random picks from the rest. Entries with a potency or affinity are not part of this list.", "data": [{"biological_target": "Bifunctional protein GlmU (Mycobacterium tuberculosis (strain ATCC 25618 / H37Rv)) (UniProt P9WMN3)", "sequence (P9WMN3 whole entry, looked up)": "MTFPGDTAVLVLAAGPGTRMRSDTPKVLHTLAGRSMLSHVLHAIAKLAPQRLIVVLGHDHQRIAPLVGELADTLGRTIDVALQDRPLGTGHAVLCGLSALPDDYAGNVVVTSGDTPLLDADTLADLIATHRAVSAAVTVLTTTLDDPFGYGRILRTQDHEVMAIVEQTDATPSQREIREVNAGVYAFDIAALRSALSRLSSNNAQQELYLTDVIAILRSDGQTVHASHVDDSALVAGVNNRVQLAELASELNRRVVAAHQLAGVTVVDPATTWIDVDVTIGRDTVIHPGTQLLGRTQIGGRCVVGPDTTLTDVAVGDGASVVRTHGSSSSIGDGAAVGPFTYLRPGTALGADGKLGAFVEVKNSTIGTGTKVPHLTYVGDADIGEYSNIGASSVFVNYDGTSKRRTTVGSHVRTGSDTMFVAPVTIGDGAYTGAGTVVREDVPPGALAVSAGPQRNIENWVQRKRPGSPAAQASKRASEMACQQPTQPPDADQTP", "assay": "inhibition of mycobacterial GlmU enzyme – biochemical, glucosamine-1-phosphate acetyltransferase (AID 1376);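 also: 0% = complete reaction with vehicle and 100% = reaction without substrate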", "details": "M. tuberculosis GlmU acetyltransferase enzyme assay; hits give high values;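 tested at 30 µM in the primary screen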", "values": [{"smiles": "Nc1c(C(=O)c2ccc(F)cc2)oc2ccccc12", "inhibition": "1.74% (inactive)"}, {"smiles": "Nn1c(Cc2ccc(F)cc2)n[nH]c1=S", "inhibition": "-2.75% (inactive)"}, {"smiles": "Cc1noc(C)c1COC(=O)C(c1ccccc1)c1ccccc1", "inhibition": "-2.73% (inactive)"}, {"smiles": "COc1cccc(NC(=O)C(Sc2nnc(Nc3ccccc3C)s2)c2ccccc2)c1", "note": "(stereo not drawn)", "inhibition": "-3.98% (inactive)"}, {"smiles": "COc1cccc(C(=O)O/N=C(\\N)c2ccc([N+](=O)[O-])cc2)c1", "inhibition": "-5.75% (inactive)"}, {"smiles": "Cc1nc2c(=O)n(-c3ccc(F)c(Cl)c3)nc(C)c2s1", "inhibition": "-1.25% (inactive)"}, {"smiles": "Cc1cc(Cl)ccc1OCC(=O)OCC(=O)Nc1ccc(F)c([N+](=O)[O-])c1", "inhibition": "4.62% (inactive)"}, {"smiles": "Cc1cc(S(=O)(=O)NCc2ccccc2)ccc1OCC(=O)N1CCOCC1", "inhibition": "0.4% (inactive)"}, {"smiles": "Cn1nc(-c2ccccc2)c(CN2CCN(c3ncccn3)CC2)c1Cl", "inhibition": "-1.97% (inactive)"}, {"smiles": "O=C(/C=C/c1ccco1)Nc1ccccc1N1CCCC1", "inhibition": "-0.88% (inactive)"}, {"smiles": "c1cnc2ccc(C(c3nnnn3C3CCCCC3)N3CCN4CCCC4C3)cc2c1", "note": "(stereo not drawn)", "inhibition": "-1.69% (inactive)"}, {"smiles": "N#CC12CNCC1CN=N2", "note": "(stereo not drawn)", "inhibition": "15.5% (active)"}, {"smiles": "CS(=O)(=O)N1CCC(C(=O)N2CCN(Cc3ccccc3)CC2)CC1", "inhibition": "0.44% (inactive)"}, {"smiles": "CCOC(=O)Cc1csc(NC(=O)c2ccco2)n1", "inhibition": "4.22% (inactive)"}, {"smiles": "Cc1ccccc1C(=O)N1CCN(c2ccc(NC(=O)c3ccc4c(c3)OCO4)cc2)CC1", "inhibition": "-4.66% (inactive)"}, {"smiles": "COc1ccc(/C=N/n2c(-c3cc(C)[nH]n3)n[nH]c2=S)cc1OC", "inhibition": "5.27% (inactive)"}, {"smiles": "COC(=O)CN(c1nc(C)c(Br)c(OC)n1)S(=O)(=O)c1ccc(C)cc1", "inhibition": "1.24% (inactive)"}, {"smiles": "COc1ccc(C(=O)CSc2nnc(-c3ccco3)c(-c3ccco3)n2)cc1", "inhibition": "12.8% (active)"}, {"smiles": "COc1ccc(/C=C2\\CCc3c2nc2ccccc2c3C(=O)O)cc1OC", "inhibition": "-1.01% (inactive)"}, {"smiles": "O=C(O)CCCN1C(=O)/C(=C/C=C/c2ccco2)SC1=S", "inhibition": "5.29% (inactive)"}, {"smiles": "CCn1c(SCC(=O)NCCc2ccccc2)nnc1C(C)C", "inhibition": "1.51% (inactive)"}, {"smiles": "Cc1ccc2nsnc2c1S(=O)(=O)N1CCN(CCc2ccccc2)CC1", "inhibition": "-1.69% (inactive)"}, {"smiles": "Nc1nonc1C(=O)N/N=C/c1ccc(-c2cccc([N+](=O)[O-])c2)o1", "inhibition": "1.58% (inactive)"}, {"smiles": "O=C1C2C3C=CC(CC3)C2C(=O)N1/N=C/c1c(O)ccc2ccccc12", "note": "(stereo not drawn)", "inhibition": "-1.22% (inactive)"}, {"smiles": "CCOC(=O)C1C(=O)NC(SCC(N)=O)=C(C#N)C1c1ccccc1OCC", "note": "(stereo not drawn)", "inhibition": "5.97% (inactive)"}, {"smiles": "Cc1ccc(NC(=O)N2CCC(NC(=O)C(C)(C)C)CC2)cc1", "inhibition": "2.86% (inactive)"}, {"smiles": "CN(C)S(=O)(=O)c1cccc(NC(=O)/C=C/c2ccccc2[N+](=O)[O-])c1", "inhibition": "6.53% (inactive)"}, {"smiles": "CCc1c(C)sc(NC(=O)c2ccco2)c1C(=O)N1CCCCC1", "inhibition": "0.95% (inactive)"}, {"smiles": "O=C(c1ccccc1F)N1CCCC(C(=O)N2CCN(c3ccccc3)CC2)C1", "note": "(stereo not drawn)", "inhibition": "4.78% (inactive)"}, {"smiles": "Cc1c(C(=O)O)cccc1-c1ccc(/C=C2/NC(=O)N(c3ccccc3)C2=O)o1", "inhibition": "-0.48% (inactive)"}, {"smiles": "COc1cc2c(cc1NS(=O)(=O)N1CCCCC1)oc1ccccc12", "inhibition": "14.6% (active)"}, {"smiles": "CS(=O)(=O)N(Cc1ccco1)Cc1ccccc1Cl", "inhibition": "1.25% (inactive)"}, {"smiles": "CC1=CC(=O)C(C(C)C)=C/C1=N/OS(=O)(=O)c1ccccc1", "inhibition": "1.82% (inactive)"}, {"smiles": "Cc1ccc(C2C(C(=O)c3cccs3)=C(O)C(=O)N2c2nnc(C)s2)cc1", "note": "(stereo not drawn)", "inhibition": "2.85% (inactive)"}, {"smiles": "CC(=O)[C@@H]1[C@@H](C)N(Cc2ccccc2)C(=O)N[C@H]1c1cccc(C(F)(F)F)c1", "inhibition": "3.76% (inactive)"}, {"smiles": "Cc1nn(Cc2ccccc2)c(=O)n1N(C)c1ncc(C(F)(F)F)cc1Cl", "inhibition": "-3.42% (inactive)"}, {"smiles": "CCN(c1ccc(NS(=O)(=O)c2cc(Cl)ccc2Cl)cc1)C(C)C", "inhibition": "-7.63% (inactive)"}, {"smiles": "Cn1cc(/C=N/NC(=O)c2ccc(C#N)cc2F)c2ccccc21", "inhibition": "1.51% (inactive)"}, {"smiles": "CCc1nnc(NC(=O)CSc2nc(-c3ccccc3)nc3ccccc23)s1", "inhibition": "-1.88% (inactive)"}, {"smiles": "Nc1cc(C(=O)O)c(N)c2c1C(=O)c1ccccc1C2=O", "inhibition": "12.9% (active)"}, {"smiles": "O=C1Cn2c(nc3ccccc32)N1c1cccc(C(F)(F)F)c1", "inhibition": "0.84% (inactive)"}, {"smiles": "COCCNC(=O)[C@H]1C[C@@H]1[C@H](NP(=O)(c1ccccc1)c1ccccc1)c1ccccc1", "inhibition": "0.38% (inactive)"}, {"smiles": "COc1ccc(-c2ccc(OC)c([C@H]3[C@H]4C=CC[C@@H](C)[C@@H]4C(=O)N3Cc3ccccc3)c2)cc1C", "inhibition": "1.44% (inactive)"}, {"smiles": "O=C1/C(=C/C=C/c2ccco2)SC(=S)N1c1ccc(O)cc1", "inhibition": "7.16% (inactive)"}, {"smiles": "O=C1CSC(=S)N1/N=C/c1ccc(Cl)c([N+](=O)[O-])c1", "inhibition": "4.42% (inactive)"}, {"smiles": "CNC(=O)c1ncoc1-c1ccc(Cl)cc1", "inhibition": "-1.29% (inactive)"}, {"smiles": "COC(=O)CCSC(=S)N1CCOCC1", "inhibition": "-0.58% (inactive)"}, {"smiles": "O=c1cc(-c2ccc(O)cc2)oc2ccc(O)cc12", "inhibition": "-0.88% (inactive)"}, {"smiles": "CSc1nccc(Oc2cncc(Cl)c2)n1", "inhibition": "2.56% (inactive)"}, {"smiles": "O=C1C(Cl)=C(NCCc2ccccc2)C(=O)N1CCc1ccccc1", "inhibition": "1.54% (inactive)"}, {"smiles": "O=C(c1ccccc1)c1ccccc1C(=O)N1CCCC1", "inhibition": "13.3% (active)"}, {"smiles": "NC(=O)NNC(=S)Nc1cccc2ccccc12", "inhibition": "4.54% (inactive)"}, {"smiles": "COc1ccc(N2CCN(C(CNC(=O)C(=O)NCCCn3ccnc3)c3cccnc3)CC2)cc1", "note": "(stereo not drawn)", "inhibition": "4.95% (inactive)"}, {"smiles": "Cn1c(=N)n(CC(=O)c2ccccc2)c2ccccc21", "inhibition": "3.23% (inactive)"}, {"smiles": "O=C(NCc1ccc2c(c1)OCO2)c1cc(-c2ccc(Cl)cc2Cl)on1", "inhibition": "-0.34% (inactive)"}, {"smiles": "Cc1cccc(N=C2NC(=O)/C(=C/C=C/c3ccco3)S2)c1C", "inhibition": "-4.23% (inactive)"}, {"smiles": "O=C(Nc1ccccc1)c1ccc2nsnc2c1", "inhibition": "19.3% (active)"}, {"smiles": "COc1cccc(NC(=O)CN(C)C(C)C(=O)Nc2cc([N+](=O)[O-])ccc2Cl)c1", "note": "(stereo not drawn)", "inhibition": "-8.73% (inactive)"}, {"smiles": "COC1=CC(=O)C(O)=C(CCCCCCC/C=C/CCCCCCCC2=C(O)C(=O)C=C(OC)C2=O)C1=O", "inhibition": "14.3% (active)"}, {"smiles": "COc1ccc(S(=O)(=O)NNC(=O)c2csc(-n3nc(C)cc3C(F)(F)F)n2)cc1OC", "inhibition": "2.2% (inactive)"}, {"smiles": "Cc1ccc(N2C(=O)NC(=O)/C(=C\\c3ccoc3)C2=O)cc1", "inhibition": "0.76% (inactive)"}, {"smiles": "Oc1c(Cl)cc(Cl)cc1Sc1cc(Cl)cc(Cl)c1O", "inhibition": "13.1% (active)"}, {"smiles": "O=C(Nc1ccccc1)c1ccc2nc(-c3ccco3)c(-c3ccco3)nc2c1", "inhibition": "2.41% (inactive)"}, {"smiles": "c1ccc(CSc2ccc(-c3cccnc3)nn2)cc1", "inhibition": "-0.08% (inactive)"}, {"smiles": "COCCNC(=O)C1CC2Cn3c(nc4cc(C)c(C)cc43)C2N1C", "note": "(stereo not drawn)", "inhibition": "1.27% (inactive)"}, {"smiles": "O=S(=O)(NCc1ccc(F)cc1)c1ccc2c(c1)OCCO2", "inhibition": "4.82% (inactive)"}, {"smiles": "Cc1nn(C)cc1/C=C1\\SC(=S)NC1=O", "inhibition": "4.22% (inactive)"}, {"smiles": "Cc1ccc(Nc2c(-c3ccc(N4CCOCC4)cc3)nc3cnccn23)cc1", "inhibition": "-2.79% (inactive)"}, {"smiles": "COc1cc(/C=C2\\SC(=Nc3ccc(O)cc3)NC2=O)cc(OC)c1OC", "inhibition": "-1.9% (inactive)"}, {"smiles": "CCOc1ccc(N=Nc2c(=O)[nH]n3c(=O)c4c([nH]c23)CCCC4)cc1", "inhibition": "4.96% (inactive)"}, {"smiles": "O=C(/C=C/c1ccco1)c1ccc(NC(=O)C23CC4CC(CC(C4)C2)C3)cc1", "inhibition": "-0.76% (inactive)"}, {"smiles": "Cc1ccc(-c2c(C)n([O-])c3c([n+]2=O)CCC3)o1", "inhibition": "1.5% (inactive)"}, {"smiles": "Cc1ccc(-n2c(C)cc(C(=O)CSc3n[nH]c(N)n3)c2C)cc1", "inhibition": "-7.08% (inactive)"}, {"smiles": "CC1=NN(c2ccccc2)C(=O)/C1=C/c1c(O)n(-c2ccc(F)c(Cl)c2)[nH]c1=O", "inhibition": "13.6% (active)"}, {"smiles": "COc1cc(C(=O)Nn2c(O)c(C3=c4ccccc4=NC3=O)sc2=S)ccc1O", "inhibition": "4.03% (inactive)"}, {"smiles": "Cc1ccc(-n2nc3c(c2NC(=O)c2ccc4c(c2)OCO4)CSC3)cc1", "inhibition": "-1.67% (inactive)"}, {"smiles": "C/C(=N\\OCc1ccc(C#N)cc1)c1ccccc1", "inhibition": "2.31% (inactive)"}, {"smiles": "O=C(CSc1nc2ccccc2n1CCc1ccccc1)N1CCOCC1", "inhibition": "-3.44% (inactive)"}, {"smiles": "COC1=C(OC)C(=O)C(CCCCCCCCCCO)=C(C)C1=O", "inhibition": "-5.02% (inactive)"}, {"smiles": "CCn1ncc(NC(=S)Nc2ccc3c(c2)OCO3)c1C(N)=O", "inhibition": "-0.08% (inactive)"}, {"smiles": "NS(=O)(=O)c1ccc(NC(=O)CSc2nnc(COc3ccccc3Cl)n2C2CC2)cc1", "inhibition": "13.3% (active)"}, {"smiles": "COc1cccc(NC2=NC3(CCCCC3)N=C(N)N2)c1", "inhibition": "0.3% (inactive)"}, {"smiles": "Cc1cc(C(=O)CSc2n[nH]c(N)n2)c(C)n1-c1ccccc1", "inhibition": "1.04% (inactive)"}, {"smiles": "Cc1cc(C)c(NC(=O)COC(=O)c2cccc3c2C(=O)c2ccccc2C3=O)c(C)c1", "inhibition": "3.23% (inactive)"}, {"smiles": "CCCCNC(=O)Oc1cc(CCl)on1", "inhibition": "-3.53% (inactive)"}, {"smiles": "CCc1ccc2[nH]c(=O)c(CN(CCN(CC)CC)C(=O)NC3CCCCC3)cc2c1", "inhibition": "-7.06% (inactive)"}, {"smiles": "Cc1cccc(C)c1NS(=O)(=O)c1ccc2c(c1)NC(=O)CO2", "inhibition": "7.49% (inactive)"}, {"smiles": "O=C/C(=C\\Nc1ccc(Cl)cn1)c1nc2ccccc2o1", "inhibition": "0.28% (inactive)"}, {"smiles": "CCn1ncc(Br)c1C(=O)Nc1ccn(C23CC4CC(CC(C4)C2)C3)n1", "inhibition": "-4.08% (inactive)"}, {"smiles": "FC(F)(F)c1ccccc1NC(=S)N1CCN(Cc2ccc3c(c2)OCO3)CC1", "inhibition": "-0.82% (inactive)"}, {"smiles": "N#CCC(=O)N/N=C/c1cccc(Oc2ccccc2)c1", "inhibition": "5.36% (inactive)"}, {"smiles": "COc1ccc2c(c1)CCc1c(C(=O)N3CCCCCC3)noc1-2", "inhibition": "0.33% (inactive)"}, {"smiles": "CC(Cc1ccsc1)NC(=O)CCc1nnc(COc2ccccc2)o1", "note": "(stereo not drawn)", "inhibition": "-0.64% (inactive)"}, {"smiles": "COc1ccc(C(=O)NC2(C(F)(F)F)C(=O)Nc3c2c(=O)[nH]c(=O)n3CCc2ccc(OC)c(OC)c2)cc1", "note": "(stereo not drawn)", "inhibition": "-0.41% (inactive)"}, {"smiles": "CCOc1ccccc1Cn1c(=O)sc2ccccc21", "inhibition": "-0.39% (inactive)"}, {"smiles": "COc1ccc(-c2cc3nc(-c4ccccc4)cc(N4CCC5(CC4)OCCO5)n3n2)cc1", "inhibition": "5.97% (inactive)"}, {"smiles": "Nc1nc(N)c(N=Nc2ccc(C(=O)O)cc2)c(N)n1", "inhibition": "13.1% (active)"}, {"smiles": "O=C(O)c1cccc(Cn2c(Cl)c(/C=N/NC(=O)c3ccccc3)sc2=O)c1", "inhibition": "1.79% (inactive)"}]}]}
